# This excerpt belongs to a sample that is enriched for the strongest signals.
# B1: 7WC (Trifolium repens) (protein)
# chain: MGTITSYAVVFDAGSTGSRVHVYHFDQNLDLLHIGKDVEFYNKIQPGLSAYADNPEQAAKSLIPLLEQAENVVPEDFHSKTPIRLGATAGLRLLDGDASERILQAVRDMLNNKSTFNVQPDAVSIIDGTQEGSYLWVTINYVLGNLGKRFTNTVGVIDLGGGSVQMAYAVSKKTARNAPKVTDGEDPYIKKIVLKGKPYDLYVHSYLHFGREASRAEILKVTHGSASPCILAGFDGIYTYSGEEFKASAPTSGANFDKCKKIIQKALKLDYPCPYQNCTFGGIWNGGGGSGQKKLFAASSFFYLPQDVGMVDPNKSNLKLRPVDLENKAKIVCTLNVEDVKSAYPLLEKFNIVPYACMDLIYQYELLVDGFGLDPLQEITAGEKIEYQEALVDAAWALGNAVEAVLLLPKFERLMYFVVEHHHHHH
# B2: CD23 (Homo sapiens) (protein)
# chain: MELQVSSGFVCNTCPEKWINFQRKCYYFGKGTKQWVHARYACDDMEGQLVSIHSPEEQDFLTKHASHTGSWIGLRNLDLKGEFIWVDGSHVDYSNWAPGEPTSRSQGEDCVMMRGSGRWNDAFCDRKLGAWVCDRLATCTPPASEGSAESMGPDSRPDPDGRLPTPSAPLHS
# Columns and labels:
# Experiment in all cases: glycan array binding signal (z-score within array); higher = stronger binding
# Conditions in all cases: glycan notation: IUPAC condensed, linker removed
# [1] = target: Fuc(a1-2)Gal(b1-4)[Fuc(a1-3)]GalNAc(b1-3)Gal(b1-4)[Fuc(a1-3)]GlcNAc
# Outline: (§1)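 Columns mapping to the same glycan were averaged after glycan names were converted to IUPAC-condensed notation. The data come from 3228 arrays in the Consortium for Functional Glycomics database, limited to those with an available protein sequence. Binding is reported as a within-array Z-score averaged across arrays of one protein sequence and across linkers.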
# [2] = target: Fuc(a1-2)Gal(b1-4)[Fuc(a1-3)]GlcNAc
# Outline: as §1
# Gal(a1-3)Gal(b1-3)Glc = target: Gal(a1-3)Gal(b1-3)Glc
# Outline: as §1
# [3] = target: Gal(b1-3)[Neu5Ac(a2-6)]GalNAc
# Outline: as §1
# [4] = target: Gal(b1-4)GlcNAc(b1-3)Gal(b1-4)Glc
# Outline: as §1
# Gal4S(b1-4)GlcNAc = target: Gal4S(b1-4)GlcNAc
# Outline: as §1
# Glc(a1-4)Glc = target: Glc(a1-4)Glc
# Outline: as §1
# [5] = target: GlcNAc(b1-3)Gal(b1-4)GlcNAc(b1-3)Gal(b1-4)GlcNAc
# Outline: as §1
# [6] = target: GlcNAc(b1-3)[GlcNAc(b1-6)]GlcNAc
# Outline: as §1
# [7] = target: Man(a1-2)Man(a1-2)Man(a1-6)[Man(a1-3)]Man
# Outline: as §1
# Man(a1-2)Man(a1-3)Man = target: Man(a1-2)Man(a1-3)Man
# Outline: as §1
# [8] = target: Neu5Ac(a2-3)Gal(b1-3)[Fuc(a1-4)]GlcNAc(b1-3)Gal(b1-4)[Fuc(a1-3)]GlcNAc
# Outline: as §1
# [9] = target: Neu5Ac(a2-3)Gal(b1-4)GlcNAc6S
# Outline: as §1
# [10] = target: Neu5Ac(a2-3)Gal(b1-4)[Fuc(a1-3)]GlcNAc(b1-3)Gal(b1-4)[Fuc(a1-3)]GlcNAc(b1-3)Gal(b1-4)[Fuc(a1-3)]GlcNAc
# Outline: as §1
# Neu5Ac(a2-6)GalNAc = target: Neu5Ac(a2-6)GalNAc
# Outline: as §1
# [11] = target: Neu5Ac9Ac(a2-6)Gal(b1-4)GlcNAc
# Outline: as §1
# [12] = target: Fuc(a1-2)Gal(b1-4)GlcNAc6S
# Outline: as §1
# Fuc(a1-2)[Gal(a1-3)]Gal = target: Fuc(a1-2)[Gal(a1-3)]Gal
# Outline: as §1
# [13] = target: Fuc(a1-2)[Gal(a1-3)]Gal(b1-3)GlcNAc
# Outline: as §1
# [14] = target: Fuc(a1-2)[Gal(a1-3)]Gal(b1-4)[Fuc(a1-3)]GlcNAc
# Outline: as §1
# [15] = target: Fuc(a1-2)[GalNAc(a1-3)]Gal(b1-4)[Fuc(a1-3)]GlcNAc
# Outline: as §1
# [16] = target: Fuc(a1-3)[Gal3S(b1-4)]Glc6S
# Outline: as §1
# [17] = target: Fuc(a1-3)[Gal3S(b1-4)]GlcNAc6S
# Outline: as §1
# Gal(a1-6)Glc = target: Gal(a1-6)Glc
# Outline: as §1
# [18] = target: Gal(b1-4)GlcNAc(b1-2)Man(a1-3)[Gal(b1-4)GlcNAc(b1-2)Man(a1-6)]Man(b1-4)GlcNAc(b1-4)GlcNAc
# Outline: as §1
# GalNAc(b1-4)GlcNAc = target: GalNAc(b1-4)GlcNAc
# Outline: as §1
# [19] = target: GlcNAc(b1-2)Man(a1-3)[GlcNAc(b1-2)Man(a1-6)]Man(b1-4)GlcNAc(b1-4)GlcNAc
# Outline: as §1
# [20] = target: GlcNAc(b1-3)Gal(b1-3)GalNAc
# Outline: as §1
# GlcNAc(b1-3)Gal(b1-4)Glc = target: GlcNAc(b1-3)Gal(b1-4)Glc
# Outline: as §1
# [21] = target: Neu5Ac(a2-3)Gal(b1-3)GlcNAc(b1-3)Gal(b1-3)GlcNAc
# Outline: as §1
# [22] = target: Neu5Ac(a2-3)Gal(b1-4)[Fuc(a1-3)]GlcNAc(b1-3)Gal
# Outline: as §1
# [23] = target: Neu5Ac(a2-3)Gal(b1-4)[Fuc(a1-3)]GlcNAc(b1-3)Gal(b1-4)GlcNAc
# Outline: as §1
# Neu5Ac(b2-6)GalNAc = target: Neu5Ac(b2-6)GalNAc
# Outline: as §1
# [24] = target: Neu5Gc(a2-6)Gal(b1-4)GlcNAc
# Outline: as §1
Binder,glycan array binding signal (z-score) [1],glycan array binding signal (z-score) [2],glycan array binding signal (z-score) (Gal(a1-3)Gal(b1-3)Glc),glycan array binding signal (z-score) [3],glycan array binding signal (z-score) [4],glycan array binding signal (z-score) (Gal4S(b1-4)GlcNAc),glycan array binding signal (z-score) (Glc(a1-4)Glc),glycan array binding signal (z-score) [5],glycan array binding signal (z-score) [6],glycan array binding signal (z-score) [7],glycan array binding signal (z-score) (Man(a1-2)Man(a1-3)Man),glycan array binding signal (z-score) [8],glycan array binding signal (z-score) [9],glycan array binding signal (z-score) [10],glycan array binding signal (z-score) (Neu5Ac(a2-6)GalNAc),glycan array binding signal (z-score) [11],glycan array binding signal (z-score) [12],glycan array binding signal (z-score) (Fuc(a1-2)[Gal(a1-3)]Gal),glycan array binding signal (z-score) [13],glycan array binding signal (z-score) [14],glycan array binding signal (z-score) [15],glycan array binding signal (z-score) [16],glycan array binding signal (z-score) [17],glycan array binding signal (z-score) (Gal(a1-6)Glc),glycan array binding signal (z-score) [18],glycan array binding signal (z-score) (GalNAc(b1-4)GlcNAc),glycan array binding signal (z-score) [19],glycan array binding signal (z-score) [20],glycan array binding signal (z-score) (GlcNAc(b1-3)Gal(b1-4)Glc),glycan array binding signal (z-score) [21],glycan array binding signal (z-score) [22],glycan array binding signal (z-score) [23],glycan array binding signal (z-score) (Neu5Ac(b2-6)GalNAc),glycan array binding signal (z-score) [24]
B1,-0.347,-0.391,-0.298,-0.464,-0.215,-0.335,2.65,-0.327,0.685,9.79,-0.261,4.17,-0.474,2.57,-0.153,-0.491,–,–,–,–,–,–,–,–,–,–,–,–,–,–,–,–,–,–
B2,–,0.228,–,–,–,–,–,–,–,–,–,–,–,–,–,1.43,-0.186,-0.374,-0.086,0.988,0.752,2.25,0.491,0.204,-0.225,-0.48,-0.157,1.43,-0.494,-0.189,-0.435,1.15,-0.582,-0.645

# From the supplement of paper PMC8728848
